The values that follow come from the supplement of paper PMC6555819.

One experiment deals with LXRa:RXRa (NR concentration 270 nM, RXRa partner concentration 90 nM). As to the kind of experiment: PBM binding z-score (relative to random genomic background probes); higher = stronger binding; sequences stand for … in GC…GCGATTGACAGCGTAGAATGAAGG
Summed up:
(§1)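 Ligand-free nuclear receptor dimers were applied to custom Agilent 4×180K protein-binding microarrays whose double-stranded probes carried direct-repeat seeds, single-nucleotide variants, half-site ablations and random human genomic background sequences in 34-nt variable regions. Incubation lasted 1 h. Binding z-scores were computed against the random background probes from regression-normalized fluorescence.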
Take CGTCCGAGGTCAGCAGGTCAGTGAAAGCGACGTG: the PBM binding z-score amounted to 4.61.
As to ATACCAAGGCGATCGTGAGGTCGTTGATACTAAC, the PBM binding z-score is 0.195.
On the same count and under the same terms, with TAGAGTAGGTTAGGGGCATTCAGAATGGCGTCGA the figure was 0.929; with CCTTACGGGTCAACGTTATAGCACGGGTGGTACG, 3.47; with ATACCAAGGTGATCGTAAGGTCGTTGATACTAAC, 1.46.
Still for that read-out and setting: the same measure for ATACCAAGGTGATCGTGAGGTCGTGGATACTAAC: 1.27; for GCTCGGTGGACAAGGTCAGAGCTTTGTCCGTAGA: 1.03; for CCTAGCTGGTCAGGAGGTCACACACCGGATATGA: 3.73.
Same read-out and setting: with AGAATGAGGTTATTAAGTTCAGGGAATTGCGGTC the figure was 3.29.
TCTTGTAGATCAAAGGTTAACAAAGCCGAAGCCT yielded a PBM binding z-score of 2.08.
Still for that read-out and setting: the same measure for CGTGCAAGGTCAGCAGGTCAGTGAAAGCGACGTG: 4.37; for GCGACTGGGGCATCAGCAGGTTACCAGAACTTAA: -0.156; for AGTCAAAGTTCATCTATGTAACGTAAGATATGCT: 5.79.
Sequence AGTCATAGTTCAGGACGAGGTAACGTAAAGCACG gave a PBM binding z-score of 1.13.
Regarding AGTCAAAGTGCACTAGGTAACGTAAGATTCAGCT, the PBM binding z-score is -0.0298.
The same measure, in the same setting: the same measure for TCGAGAAGGTTACCAATGGGGCATTCAGCTTTCT: 2.9; for TCTAGTTGGTCAAAGGTCACACAGTCGAAATGCG: 5.83; for CGAACTAGGTAATCCAGGACAGTGAATACATTGA: -0.39.

In another experiment the test system is LXRa homodimer (NR concentration 270 nM). The experiment is described as above. Summed up:
as §1
CAAACTAGGTCACCGGAAGGTCCAAGTCCGCATG showed a PBM binding z-score of 0.716.
Same read-out and setting: the same measure for TCTTGTAGATCATTAGAGGTTAAGAAAGTGCGCT: 1.68; for TCTTGTAGATCAACAGGAGGCTAAGAAAGATCGA: -0.481; for TTAACAAGGTGAGCTGAGGTCGTTGATCCAACTC: -0.57.
Same read-out and setting: with ACAGACAGGTGAGTGAAGCTAACTCAGCTGGACG the figure was -0.787.
Same read-out and setting: the same measure for GCTGCTAGGTCAGGTTGGTCAGCTTACGGGTACG: -0.122; for ACTAGCAGGCCAAGTTTGGGTCACACAAACAAAG: -0.252.
With TCTTGTAGATCAATAGCGGTTAAGAAAGTGCGCT, the PBM binding z-score came out at 0.174.
On the same count and under the same terms, with ATCTCGAGGTAAGACTCAGTTCAGTGAAGAACGC the figure was -0.0445; with AGAATGAGGTTAATATCAGGGAAACAGAATACAT, 0.149.
In the case of GCTAGCAGGCCATTTGGGTCATTCAATGACGGGC, the PBM binding z-score is -0.598.
On the same count and under the same terms, with GATACAGGGCCAAGGCCAGAGTACGCGTATTGAT the figure was -0.782; with CGAAATAGGTCAAGGACAGTGAATCTCCGCACGC, 0.715.
On the same count and under the same terms, with ATCTCTAGGTAAACAAGTTCAGTGAATGCCGAAC the figure was 1.16; with AGATGTAGGTTATCGGGTCATTCAGTTTGCGCAT, 1.64.
For TCGTGTAGGTTAGTCGGGGCATTCAGCCAACATA, the PBM binding z-score came out at 0.294.
The same measure, in the same setting: with TCTCAAAGTTCAAAGGTAACGTAAGTATCCACAC the figure was 5.13; with TCATATAGGTAAACAGATGAAAGTCCGTAAGTTA, 0.342; with CCTGCTAGGTCAGTGGTCAGCTAAAGCAGCTCGC, -0.482.
The same measure, in the same setting: the same measure for TAAACAGGGTCAAAGGCCAGAGTACGAATGTCGA: 0.675.
The same measure, in the same setting: with AGGACGAGGGCACGCTGAGTTGATAGCAGAGTAG the figure was -0.584; with GATACAGGGTCAGCTGGAGGCCAGAGTATGGAAA, -0.49; with CGTCCGAGGTCAGCAGGTCAGTGAAAGCGACGTG, 0.517.
Take ATACCAAGGCGATCGTGAGGTCGTTGATACTAAC: the PBM binding z-score stood at 0.46.
TAGAGTAGGTTAGGGGCATTCAGAATGGCGTCGA: the PBM binding z-score came to 0.289.
Same read-out and setting: with CCTTACGGGTCAACGTTATAGCACGGGTGGTACG the figure was -0.0163; with ATACCAAGGTGATCGTAAGGTCGTTGATACTAAC, 0.729; with ATACCAAGGTGATCGTGAGGTCGTGGATACTAAC, 0.515.
In turn, GCTCGGTGGACAAGGTCAGAGCTTTGTCCGTAGA showed a PBM binding z-score of -0.446.
With CCTAGCTGGTCAGGAGGTCACACACCGGATATGA, the PBM binding z-score is 1.44.
Still for that read-out and setting: with AGAATGAGGTTATTAAGTTCAGGGAATTGCGGTC the figure was 2.12; with TCTTGTAGATCAAAGGTTAACAAAGCCGAAGCCT, -0.0148.
Same read-out and setting: with CGTGCAAGGTCAGCAGGTCAGTGAAAGCGACGTG the figure was 0.442; with GCGACTGGGGCATCAGCAGGTTACCAGAACTTAA, -0.341; with AGTCAAAGTTCATCTATGTAACGTAAGATATGCT, 5.16.
AGTCATAGTTCAGGACGAGGTAACGTAAAGCACG displayed a PBM binding z-score of -0.0495.
The sequence AGTCAAAGTGCACTAGGTAACGTAAGATTCAGCT came in with a PBM binding z-score of -0.372.
The same measure, in the same setting: the same measure for TCGAGAAGGTTACCAATGGGGCATTCAGCTTTCT: -0.534; for TCTAGTTGGTCAAAGGTCACACAGTCGAAATGCG: 4; for CGAACTAGGTAATCCAGGACAGTGAATACATTGA: -0.012.

The next experiment has as its system LXRb:RXRa (NR concentration 270 nM, RXRa partner concentration 90 nM). The experiment is described as above. Put shortly:
as §1
For the sequence CAAACTAGGTCACCGGAAGGTCCAAGTCCGCATG, the PBM binding z-score was 2.42.
Still for that read-out and setting: with TCTTGTAGATCATTAGAGGTTAAGAAAGTGCGCT the figure was 2.27; with TCTTGTAGATCAACAGGAGGCTAAGAAAGATCGA, -0.391.
In the case of TTAACAAGGTGAGCTGAGGTCGTTGATCCAACTC, the PBM binding z-score was 0.45.
Same read-out and setting: with ACAGACAGGTGAGTGAAGCTAACTCAGCTGGACG the figure was -0.865; with GCTGCTAGGTCAGGTTGGTCAGCTTACGGGTACG, 0.397.
Still for that read-out and setting: with ACTAGCAGGCCAAGTTTGGGTCACACAAACAAAG the figure was 1.17.
Still for that read-out and setting: the same measure for TCTTGTAGATCAATAGCGGTTAAGAAAGTGCGCT: 0.435.
The sequence ATCTCGAGGTAAGACTCAGTTCAGTGAAGAACGC had a PBM binding z-score of -0.053.
On the same count and under the same terms, with AGAATGAGGTTAATATCAGGGAAACAGAATACAT the figure was 2.17.
The same measure, in the same setting: with GCTAGCAGGCCATTTGGGTCATTCAATGACGGGC the figure was 0.324; with GATACAGGGCCAAGGCCAGAGTACGCGTATTGAT, -1.
Same read-out and setting: with CGAAATAGGTCAAGGACAGTGAATCTCCGCACGC the figure was 3.
Regarding ATCTCTAGGTAAACAAGTTCAGTGAATGCCGAAC, the PBM binding z-score is 0.55.
In turn, AGATGTAGGTTATCGGGTCATTCAGTTTGCGCAT showed a PBM binding z-score of 3.01.
TCGTGTAGGTTAGTCGGGGCATTCAGCCAACATA registered a PBM binding z-score of 1.36.
Same read-out and setting: the same measure for TCTCAAAGTTCAAAGGTAACGTAAGTATCCACAC: 4.82.
Same read-out and setting: with TCATATAGGTAAACAGATGAAAGTCCGTAAGTTA the figure was 0.86.
On the same count and under the same terms, with CCTGCTAGGTCAGTGGTCAGCTAAAGCAGCTCGC the figure was 0.299; with TAAACAGGGTCAAAGGCCAGAGTACGAATGTCGA, 4.69.
AGGACGAGGGCACGCTGAGTTGATAGCAGAGTAG came in with a PBM binding z-score of 0.138.
Same read-out and setting: the same measure for GATACAGGGTCAGCTGGAGGCCAGAGTATGGAAA: 2.38.
With CGTCCGAGGTCAGCAGGTCAGTGAAAGCGACGTG, the PBM binding z-score came to 3.78.
Take ATACCAAGGCGATCGTGAGGTCGTTGATACTAAC: the PBM binding z-score was determined as 0.571.
Still for that read-out and setting: with TAGAGTAGGTTAGGGGCATTCAGAATGGCGTCGA the figure was 1.66; with CCTTACGGGTCAACGTTATAGCACGGGTGGTACG, 2.99; with ATACCAAGGTGATCGTAAGGTCGTTGATACTAAC, 1.42.
On the same count and under the same terms, the same measure for ATACCAAGGTGATCGTGAGGTCGTGGATACTAAC: 1.39.
Same read-out and setting: with GCTCGGTGGACAAGGTCAGAGCTTTGTCCGTAGA the figure was 0.887; with CCTAGCTGGTCAGGAGGTCACACACCGGATATGA, 3.21; with AGAATGAGGTTATTAAGTTCAGGGAATTGCGGTC, 1.95.
TCTTGTAGATCAAAGGTTAACAAAGCCGAAGCCT: the PBM binding z-score was found to be 2.16.
Still for that read-out and setting: with CGTGCAAGGTCAGCAGGTCAGTGAAAGCGACGTG the figure was 3.25; with GCGACTGGGGCATCAGCAGGTTACCAGAACTTAA, 0.413; with AGTCAAAGTTCATCTATGTAACGTAAGATATGCT, 3.59.
Regarding AGTCATAGTTCAGGACGAGGTAACGTAAAGCACG, the PBM binding z-score stood at 0.662.
The same measure, in the same setting: the same measure for AGTCAAAGTGCACTAGGTAACGTAAGATTCAGCT: -0.0247; for TCGAGAAGGTTACCAATGGGGCATTCAGCTTTCT: 1.76; for TCTAGTTGGTCAAAGGTCACACAGTCGAAATGCG: 5.36.
Consider CGAACTAGGTAATCCAGGACAGTGAATACATTGA, for which the PBM binding z-score was -0.349.
